{"source": "PubChem BioAssay AID1159580", "about": "(chemical genetic matrix, 2015)", "assay": "chemical genetic growth profiling, strain panel (AID 1159580);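 note: tested at 20 µM; growth read once vehicle control cultures reached saturation at 30 °C; 1 = growth at the plate median or of vehicle wells; lower values mean less growth of the strain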", "details": "S. cerevisiae deletion strains, growth OD", "key": {"[1]": {"details": "locus YDL101C, strain DUN1, hits give low values"}, "[2]": {"details": "locus YHR030C, strain SLT2, hits give low values"}}, "note": "The campaign covered roughly 5,500 compounds. About 2,000 (36%) were called active. About 18% were inconclusive and are not listed. This is one part of the list. Unmarked numbers belong to inactive results. Cut-off read from the data, not from the text of the source: active = normalized growth mostly below about 0.91 (no sharp cut-off); inconclusive = no clear call, values can overlap the other calls; inactive = mostly above about 0.92."}
{"smiles": "O=[N+]([O-])c1cc(Br)cnc1Sc1nnc(SCC2CC2)s1", "values": [{"measurement": "normalized growth", "setting": "locus YAR019C, strain CDC15, hits give low values", "value": 0.928}, {"measurement": "normalized growth", "setting": "locus YBL105C, strain PKC1, hits give low values", "value": 0.96}, {"measurement": "normalized growth", "setting": "locus YBR135W, strain CKS1, hits give low values", "value": 0.932}, {"measurement": "normalized growth", "setting": "locus YBR136W, strain MEC1, hits give low values", "value": 0.959}, {"measurement": "normalized growth", "setting": "locus YBR160W, strain CDC28, hits give low values", "value": 0.953}, {"measurement": "normalized growth", "setting": "locus YDL017W, strain CDC7, hits give low values", "value": 0.961}, {"measurement": "normalized growth", "setting": "locus YDL028C, strain MPS1, hits give low values", "value": 0.935}, {"measurement": "normalized growth", "setting": "[1]", "value": 0.965}, {"measurement": "normalized growth", "setting": "locus YDL108W, strain KIN28, hits give low values", "value": 0.952}, {"measurement": "normalized growth", "setting": "locus YDL132W, strain cdc53, hits give low values", "value": 0.936}, {"measurement": "normalized growth", "setting": "locus YDL214C, strain PRR2, hits give low values", "value": "0.458 (active)"}, {"measurement": "normalized growth", "setting": "locus YDR052C, strain DBF4, hits give low values", "value": 0.964}, {"measurement": "normalized growth", "setting": "locus YDR054C, strain cdc34, hits give low values", "value": 0.947}, {"measurement": "normalized growth", "setting": "locus YDR226W, strain ADK1, hits give low values", "value": 0.927}, {"measurement": "normalized growth", "setting": "locus YDR477W, strain SNF1, hits give low values", "value": 0.767}, {"measurement": "normalized growth", "setting": "locus YER123W, strain YCK3, hits give low values", "value": "0.529 (active)"}, {"measurement": "normalized growth", "setting": "locus YER133W, strain GLC7, hits give low values", "value": 0.762}, {"measurement": "normalized growth", "setting": "locus YFL009W, strain cdc4, hits give low values", "value": 0.93}, {"measurement": "normalized growth", "setting": "locus YFL029C, strain CAK1, hits give low values", "value": 0.943}, {"measurement": "normalized growth", "setting": "locus YFR003C, strain YPI1, hits give low values", "value": 0.962}, {"measurement": "normalized growth", "setting": "locus YFR019W, strain FAB1, hits give low values", "value": "0.721 (active)"}, {"measurement": "normalized growth", "setting": "locus YFR028C, strain CDC14, hits give low values", "value": 0.943}, {"measurement": "normalized growth", "setting": "locus YGR040W, strain KSS1, hits give low values", "value": 0.771}, {"measurement": "normalized growth", "setting": "locus YGR052W, strain FMP48, hits give low values", "value": 0.7}, {"measurement": "normalized growth", "setting": "locus YGR092W, strain DBF2, hits give low values", "value": "0.484 (active)"}, {"measurement": "normalized growth", "setting": "[2]", "value": "0.197 (active)"}, {"measurement": "normalized growth", "setting": "locus YHR079C, strain IRE1, hits give low values", "value": "0.418 (active)"}, {"measurement": "normalized growth", "setting": "locus YHR082C, strain KSP1, hits give low values", "value": 0.707}, {"measurement": "normalized growth", "setting": "locus YHR205W, strain SCH9, hits give low values", "value": 0.609}, {"measurement": "normalized growth", "setting": "locus YIL147C, strain SLN1, hits give low values", "value": 0.952}, {"measurement": "normalized growth", "setting": "locus YJL095W, strain BCK1, hits give low values", "value": "0.35 (active)"}, {"measurement": "normalized growth", "setting": "locus YJL128C, strain PBS2, hits give low values", "value": 0.948}, {"measurement": "normalized growth", "setting": "locus YJL157C, strain FAR1, hits give low values", "value": "0.533 (active)"}, {"measurement": "normalized growth", "setting": "locus YJR016C, strain ILV3, hits give low values", "value": 0.944}, {"measurement": "normalized growth", "setting": "locus YJR066W, strain TOR1 (second series), hits give low values", "value": "0.531 (active)"}, {"measurement": "normalized growth", "setting": "locus YJR066W, strain TOR1, hits give low values", "value": 0.621}, {"measurement": "normalized growth", "setting": "locus YKL048C, strain ELM1, hits give low values", "value": "0.778 (active)"}, {"measurement": "normalized growth", "setting": "locus YKL067W, strain YNK1, hits give low values", "value": "0.39 (active)"}, {"measurement": "normalized growth", "setting": "locus YKL101W, strain HSL1, hits give low values", "value": "0.542 (active)"}, {"measurement": "normalized growth", "setting": "locus YKL193C, strain SDS22, hits give low values", "value": 0.935}, {"measurement": "normalized growth", "setting": "locus YKL203C, strain TOR2, hits give low values", "value": 0.872}, {"measurement": "normalized growth", "setting": "locus YLR113W, strain HOG1, hits give low values", "value": "0.554 (active)"}, {"measurement": "normalized growth", "setting": "locus YLR133W, strain CKI1, hits give low values", "value": "0.574 (active)"}, {"measurement": "normalized growth", "setting": "locus YLR403W, strain SFP1, hits give low values", "value": 0.754}, {"measurement": "normalized growth", "setting": "locus YML070W, strain DAK1, hits give low values", "value": "0.465 (active)"}, {"measurement": "normalized growth", "setting": "locus YMR001C, strain CDC5, hits give low values", "value": 0.928}, {"measurement": "normalized growth", "setting": "locus YMR205C, strain PFK2 (second series), hits give low values", "value": "0.387 (active)"}, {"measurement": "normalized growth", "setting": "locus YMR277W, strain FCP1, hits give low values", "value": 0.924}, {"measurement": "normalized growth", "setting": "locus YNL006W, strain LST8, hits give low values", "value": 0.961}, {"measurement": "normalized growth", "setting": "locus YNL020C, strain ARK1, hits give low values", "value": "0.418 (active)"}, {"measurement": "normalized growth", "setting": "locus YNL161W, strain CBK1, hits give low values", "value": 0.939}, {"measurement": "normalized growth", "setting": "locus YNL183C, strain NPR1, hits give low values", "value": "0.351 (active)"}, {"measurement": "normalized growth", "setting": "locus YNL207W, strain RIO2, hits give low values", "value": 0.929}, {"measurement": "normalized growth", "setting": "locus YNL222W, strain SSU72, hits give low values", "value": 0.944}, {"measurement": "normalized growth", "setting": "locus YNL307C, strain MCK1 (second series), hits give low values", "value": "0.556 (active)"}, {"measurement": "normalized growth", "setting": "locus YOL078W, strain AVO1, hits give low values", "value": 0.927}, {"measurement": "normalized growth", "setting": "locus YOL136C, strain PFK27, hits give low values", "value": "0.633 (active)"}, {"measurement": "normalized growth", "setting": "locus YOR061W, strain CKA2, hits give low values", "value": "0.174 (active)"}, {"measurement": "normalized growth", "setting": "locus YOR119C, strain RIO1, hits give low values", "value": 0.818}, {"measurement": "normalized growth", "setting": "locus YOR231W, strain MKK1, hits give low values", "value": "0.333 (active)"}, {"measurement": "normalized growth", "setting": "locus YOR329C, strain SCD5, hits give low values", "value": 0.962}, {"measurement": "normalized growth", "setting": "locus YPL031C, strain PHO85, hits give low values", "value": "0.55 (active)"}, {"measurement": "normalized growth", "setting": "locus YPL153C, strain RAD53, hits give low values", "value": "0.629 (active)"}, {"measurement": "normalized growth", "setting": "locus YPL204W, strain HRR25, hits give low values", "value": 0.751}, {"measurement": "normalized growth", "setting": "locus YPL209C, strain IPL1, hits give low values", "value": 0.958}, {"measurement": "normalized growth", "setting": "locus YPL256C, strain CLN2, hits give low values", "value": "0.515 (active)"}, {"measurement": "normalized growth", "setting": "locus YPR025C, strain CCL1, hits give low values", "value": 0.95}, {"measurement": "normalized growth", "setting": "locus YPR106W, strain ISR1, hits give low values", "value": 0.978}, {"measurement": "normalized growth", "setting": "locus YPR111W, strain DBF20, hits give low values", "value": 0.96}, {"measurement": "normalized growth", "setting": "strain NNK1, hits give low values", "value": 0.969}, {"measurement": "normalized growth", "setting": "strain TSCII, hits give low values", "value": 0.929}]}
{"smiles": "CN(C)C=Nc1nnc(Sc2ncccc2[N+](=O)[O-])s1", "values": [{"measurement": "normalized growth", "setting": "locus YAL013W, strain DEP1, hits give low values", "value": 0.999}, {"measurement": "normalized growth", "setting": "locus YBR229C, strain ROT2, hits give low values", "value": 1}, {"measurement": "normalized growth", "setting": "locus YCL061C, strain MRC1, hits give low values", "value": 1.01}, {"measurement": "normalized growth", "setting": "[1]", "value": 1.01}, {"measurement": "normalized growth", "setting": "locus YDL134C, strain PPH21, hits give low values", "value": 1.01}, {"measurement": "normalized growth", "setting": "locus YDR150W, strain NUM1, hits give low values", "value": 0.987}, {"measurement": "normalized growth", "setting": "locus YEL061C, strain CIN8, hits give low values", "value": 0.995}, {"measurement": "normalized growth", "setting": "locus YGR078C, strain PAC10, hits give low values", "value": 1}, {"measurement": "normalized growth", "setting": "locus YGR229C, strain SMI1, hits give low values", "value": 0.992}, {"measurement": "normalized growth", "setting": "[2]", "value": 1}, {"measurement": "normalized growth", "setting": "locus YHR087W, strain rtc3, hits give low values", "value": 1.01}, {"measurement": "normalized growth", "setting": "locus YJR043C, strain POL32, hits give low values", "value": 0.985}, {"measurement": "normalized growth", "setting": "locus YJR075W, strain HOC1, hits give low values", "value": 0.997}, {"measurement": "normalized growth", "setting": "locus YLR039C, strain RIC1, hits give low values", "value": 1.03}, {"measurement": "normalized growth", "setting": "locus YLR058C, strain SHM2 (second series), hits give low values", "value": 1}, {"measurement": "normalized growth", "setting": "locus YLR085C, strain ARP6, hits give low values", "value": 1.06}, {"measurement": "normalized growth", "setting": "locus YLR262C, strain YPT6, hits give low values", "value": 1.03}, {"measurement": "normalized growth", "setting": "locus YML094W, strain GIM5, hits give low values", "value": 1.01}, {"measurement": "normalized growth", "setting": "locus YMR219W, strain ESC1, hits give low values", "value": 1.01}, {"measurement": "normalized growth", "setting": "locus YMR263W, strain SAP30, hits give low values", "value": 0.995}, {"measurement": "normalized growth", "setting": "locus YMR307W, strain GAS1, hits give low values", "value": 0.983}, {"measurement": "normalized growth", "setting": "locus YNL153C, strain GIM3, hits give low values", "value": 0.977}, {"measurement": "normalized growth", "setting": "locus YNL298W, strain CLA4 (second series), hits give low values", "value": 1.06}, {"measurement": "normalized growth", "setting": "locus YNL322C, strain KRE1, hits give low values", "value": 1.02}, {"measurement": "normalized growth", "setting": "locus YNR030W, strain Alg12, hits give low values", "value": 1.04}, {"measurement": "normalized growth", "setting": "locus YOL006C, strain TOP1, hits give low values", "value": 1.01}, {"measurement": "normalized growth", "setting": "locus YPL055C, strain LGE1, hits give low values", "value": 0.988}, {"measurement": "normalized growth", "setting": "locus YPL241C, strain CIN2, hits give low values", "value": 1.02}, {"measurement": "normalized growth", "setting": "locus YPR135W, strain CTF4, hits give low values", "value": 1.06}]}
